Test results: PubChem BioAssay (EPA / NIEHS)
Several values for one entry are separate records, joined by “and”; a condition that tells them apart may be missing. Equal entries are not always repeated. A structure can be active in one record and inactive in another. Activity calls are given as the source filed them. The calls were made as follows: active = hit-call score of the fitted dose curve at least 0.9, where 1 is the maximum; inactive = score below 0.9.

Key:
Conditions in all cases: mRNA level, 48 h; actives raise or lower the signal
[1] = read-out: ABC Transporter (ABCB1), ABCB1 (gene 5243); assay: LTEA_HepaRG_ABCB1: Life Technologies and Expression Analysis (LTEA) Assay for ABC Transporter (ABCB1) using HepaRG (AID 2283460)
Summary of the method: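 ABCB1 transcript level measured by TaqMan qRT-PCR against three housekeeping genes after 48 h chemical exposure of differentiated HepaRG cells. Top concentration 100 uM, half-log steps, eight points, 0.5% DMSO vehicle; bidirectional fit relative to DMSO.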

[2] = read-out: growth arrest and DNA damage 45 (GADD45B), GADD45B (gene 4616); assay: LTEA_HepaRG_GADD45B: Life Technologies and Expression Analysis (LTEA) Assay for growth arrest and DNA damage 45 (GADD45B) using HepaRG (AID 2283461)
Summary of the method: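 Differentiated HepaRG cells, plated 48 h then switched to serum-free induction medium, were exposed 48 h in duplicate to eight half-log concentrations from 100 uM in 0.5% DMSO; mRNA quantified by qRT-PCR, normalized to ACTB/GAPDH/POLR2A, bidirectional fit versus DMSO.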

[3] = read-out: ABC Transporter (ABCC3), ABCC3 (gene 8714); assay: LTEA_HepaRG_ABCC3: Life Technologies and Expression Analysis (LTEA) Assay for ABC Transporter (ABCC3) using HepaRG (AID 2283462)
Summary of the method: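 HepaRG cells in serum-free induction medium were exposed for 48 h in duplicate to 8-point half-log concentrations topping at 100 uM in 0.5% DMSO. ABCC3 mRNA was measured by qRT-PCR normalized to ACTB, GAPDH and POLR2A, with bidirectional fitting versus DMSO.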

[4] = read-out: ABC Transporter (ABCC2), ABCC2 (gene 1244); assay: LTEA_HepaRG_ABCC2: Life Technologies and Expression Analysis (LTEA) Assay for ABC Transporter (ABCC2) using HepaRG (AID 2283464)
Summary of the method: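 HepaRG cells were plated 48 h, switched to serum-free induction medium, then exposed in duplicate for 48 h to 8 concentrations (top 100 uM, half-log steps, 0.5% DMSO). ABCC2 mRNA was measured by qRT-PCR normalized to ACTB/GAPDH/POLR2A; bidirectional fitting versus DMSO.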

[5] = read-out: Broad substrate specificity ATP-binding cassette transporter ABCG2 (Homo sapiens) (UniProt Q9UNQ0); assay: LTEA_HepaRG_ABCG2: Life Technologies and Expression Analysis (LTEA) Assay for ABC Transporter (ABCG2) using HepaRG (AID 2283465)
Summary of the method: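 ABCG2 transcript was quantified by TaqMan qRT-PCR against three housekeeping genes in HepaRG cells. Cells were treated in duplicate for 48 h across an 8-point half-log series up to 100 uM, with 0.5% DMSO vehicle. Gain or loss versus DMSO was fit.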

[6] = read-out: ATP-citrate lyase (ACLY), ACLY (gene 47); assay: LTEA_HepaRG_ACLY: Life Technologies and Expression Analysis (LTEA) Assay for ATP-citrate lyase (ACLY) using HepaRG (AID 2283466)
Summary of the method: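 ACLY mRNA quantified by qRT-PCR on Fluidigm arrays against three housekeeping genes, after 48 h chemical treatment of HepaRG cells (top concentration 100 uM, half-log steps, 0.5% DMSO vehicle). Up- or down-regulation fitted relative to DMSO.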

[7] = read-out: Peroxisomal acyl-coenzyme A oxidase 1 (ACOX1) gene, ACOX1 (gene 51); assay: LTEA_HepaRG_ACOX1: Life Technologies and Expression Analysis (LTEA) Assay for Peroxisomal acyl-coenzyme A oxidase 1 (ACOX1) gene using HepaRG (AID 2283467)
Summary of the method: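 ACOX1 transcript levels were quantified by TaqMan qRT-PCR against three housekeeping genes after 48 h chemical exposure of differentiated human HepaRG cells. Exposure used eight half-log steps topping at 100 uM, 0.5% DMSO vehicle, in duplicate. Bidirectional curve fits were made relative to DMSO.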

[8] = read-out: Alkaline Phosphatase, Placental (ALPP) gene, ALPP (gene 250); assay: LTEA_HepaRG_ALPP: Life Technologies and Expression Analysis (LTEA) Assay for Alkaline Phosphatase, Placental (ALPP) gene using HepaRG (AID 2283468)
Summary of the method: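 Differentiated human HepaRG cells were plated and cultured 48 h, then exposed in duplicate for 48 h in serum-free induction medium to eight half-log concentrations from 100 uM in 0.5% DMSO. ALPP mRNA was measured by TaqMan qRT-PCR, normalized to ACTB, GAPDH, POLR2A.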

[9] = read-out: Bcl-2 (BAD) gene, BAD (gene 572); assay: LTEA_HepaRG_BAD: Life Technologies and Expression Analysis (LTEA) Assay for Bcl-2 (BAD) gene using HepaRG (AID 2283469)
Summary of the method: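 Read-out: qRT-PCR of BAD mRNA, normalized to three housekeeping genes. Human HepaRG cultures got 48 h chemical exposure in 0.5% DMSO, duplicate eight-point half-log series topping at 100 uM. Gain or loss of signal fitted versus DMSO vehicle.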

[10] = read-out: Bcl-2 (BAX) gene, BAX (gene 581); assay: LTEA_HepaRG_BAX: Life Technologies and Expression Analysis (LTEA) Assay for Bcl-2 (BAX) gene using HepaRG (AID 2283470)
Summary of the method: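 Human HepaRG cells treated in duplicate for 48 h across eight concentrations (max 100 uM, 0.5% DMSO); BAX expression measured by qRT-PCR.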

[11] = read-out: adenosine kinase (ADK) gene, ADK (gene 132); assay: LTEA_HepaRG_ADK: Life Technologies and Expression Analysis (LTEA) Assay for adenosine kinase (ADK) gene using HepaRG (AID 2283471)
Summary of the method: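 Following 48 h exposure of HepaRG cells in 0.5% DMSO (top concentration 100 uM, duplicate wells), ADK mRNA induction or suppression was measured by qRT-PCR, normalised to ACTB/GAPDH/POLR2A, and fitted bidirectionally relative to vehicle.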

[12] = read-out: Alpha-fetoprotein (AFP) gene, AFP (gene 174); assay: LTEA_HepaRG_AFP: Life Technologies and Expression Analysis (LTEA) Assay for Alpha-fetoprotein (AFP) gene using HepaRG (AID 2283472)
Summary of the method: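 Measures AFP mRNA change in HepaRG after 48 h chemical exposure (8 half-log concentrations, highest 100 uM, 0.5% DMSO). Fold change relative to DMSO, fitted in both directions.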

[13] = read-out: Apoptosis regulator Bcl-2 (Homo sapiens) (UniProt P10415); assay: LTEA_HepaRG_BCL2: Life Technologies and Expression Analysis (LTEA) Assay for Bcl-2 gene using HepaRG (AID 2283475)
Summary of the method: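 Each chemical was tested in duplicate on HepaRG cultures held in serum-free induction medium for 48 h, highest concentration 100 uM with half-log dilutions. Transcript levels came from multiplexed qRT-PCR, normalised to housekeeping genes; activity was scored in either direction relative to DMSO.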

[14] = read-out: Bcl-2 (BID) gene, BID (gene 637); assay: LTEA_HepaRG_BID: Life Technologies and Expression Analysis (LTEA) Assay for Bcl-2 (BID) gene using HepaRG (AID 2283476)
Summary of the method: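 Assay used HepaRG hepatic cells treated 48 h in serum-free medium with half-log dilutions from 100 uM. Endpoint: BID mRNA, qRT-PCR, normalized to ACTB/GAPDH/POLR2A.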

Caspase-3 (Homo sapiens) = Caspase-3 (Homo sapiens) (UniProt P42574); assay: LTEA_HepaRG_CASP3: Life Technologies and Expression Analysis (LTEA) Assay for cysteine-aspartic acid protease (CASP3) using HepaRG (AID 2283477)
Caspase-3 (Homo sapiens), sequence (P42574 whole entry, looked up): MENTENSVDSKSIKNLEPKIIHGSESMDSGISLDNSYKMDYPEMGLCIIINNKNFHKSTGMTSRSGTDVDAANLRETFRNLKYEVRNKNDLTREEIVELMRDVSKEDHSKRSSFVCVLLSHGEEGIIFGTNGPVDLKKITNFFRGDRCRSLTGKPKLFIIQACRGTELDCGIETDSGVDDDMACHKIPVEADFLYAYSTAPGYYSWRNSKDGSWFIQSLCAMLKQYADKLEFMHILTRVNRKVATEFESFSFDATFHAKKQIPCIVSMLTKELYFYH
Summary of the method: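 Differentiated human HepaRG cells in serum-free induction medium were exposed 48 h to 8-point half-log concentrations from 100 uM (0.5% DMSO vehicle). CASP3 mRNA was measured by qRT-PCR, normalised to ACTB, GAPDH and POLR2A, with bidirectional fitting against DMSO.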

[15] = read-out: Cytochrome P450 (CYP24A1), CYP24A1 (gene 1591); assay: LTEA_HepaRG_CYP24A1: Life Technologies and Expression Analysis (LTEA) Assay for Cytochrome P450 (CYP24A1) using HepaRG (AID 2283478)
Summary of the method: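 Differentiated HepaRG cells, pre-cultured 48 h, were exposed in duplicate for 48 h in serum-free induction medium to 8 half-log concentrations (top 100 uM, 0.5% DMSO). CYP24A1 mRNA was quantified by TaqMan qRT-PCR, normalized to ACTB/GAPDH/POLR2A, fitted bidirectionally versus DMSO.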

[16] = read-out: Cytochrome P450 (CYP1A2), CYP1A2 (gene 1544); assay: LTEA_HepaRG_CYP1A2: Life Technologies and Expression Analysis (LTEA) Assay for Cytochrome P450 (CYP1A2) using HepaRG (AID 2283479)
Summary of the method: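 Differentiated human HepaRG cells in serum-free induction medium were exposed in duplicate for 48 h to 8-point half-log concentrations up to 100 uM in 0.5% DMSO. CYP1A2 mRNA measured by qRT-PCR, normalized to ACTB, GAPDH, POLR2A; bidirectional fit vs DMSO.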

BCL2L11 (gene 10018) = assay: LTEA_HepaRG_BCL2L11: Life Technologies and Expression Analysis (LTEA) Assay for Bcl-2 (BCL2L11) gene using HepaRG (AID 2283473)
Summary of the method: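 Differentiated human HepaRG cells in serum-free induction medium were exposed in duplicate for 48 h to eight concentrations (top 100 uM, half-log steps, 0.5% DMSO). BCL2L11 mRNA was quantified by TaqMan qRT-PCR, normalized to ACTB/GAPDH/POLR2A, bidirectional fit versus DMSO.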

[17] = read-out: ABC Transporter (ABCB11), ABCB11 (gene 8647); assay: LTEA_HepaRG_ABCB11: Life Technologies and Expression Analysis (LTEA) Assay for ABC Transporter (ABCB11) using HepaRG (AID 2283463)
Summary of the method: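 ABCB11 transcript levels quantified by TaqMan qRT-PCR against three housekeeping genes after 48 h chemical exposure of HepaRG cultures. Concentrations up to 100 uM in half-log steps, 0.5% DMSO vehicle; both induction and suppression scored.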

[18] = read-out: Apolipoprotein A-V (APOA5) gene, APOA5 (gene 116519); assay: LTEA_HepaRG_APOA5: Life Technologies and Expression Analysis (LTEA) Assay for Apolipoprotein A-V (APOA5) gene using HepaRG (AID 2283474)
Summary of the method: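 Differentiated human HepaRG cells were exposed in duplicate for 48 h to eight half-log concentrations from 100 uM in 0.5% DMSO. APOA5 mRNA was quantified by TaqMan qRT-PCR, normalized to ACTB, GAPDH and POLR2A, and fitted bidirectionally against DMSO.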

Broad substrate specificity ATP-binding cassette transporter ABCG2 (Homo sapiens), sequence (Q9UNQ0 whole entry, looked up): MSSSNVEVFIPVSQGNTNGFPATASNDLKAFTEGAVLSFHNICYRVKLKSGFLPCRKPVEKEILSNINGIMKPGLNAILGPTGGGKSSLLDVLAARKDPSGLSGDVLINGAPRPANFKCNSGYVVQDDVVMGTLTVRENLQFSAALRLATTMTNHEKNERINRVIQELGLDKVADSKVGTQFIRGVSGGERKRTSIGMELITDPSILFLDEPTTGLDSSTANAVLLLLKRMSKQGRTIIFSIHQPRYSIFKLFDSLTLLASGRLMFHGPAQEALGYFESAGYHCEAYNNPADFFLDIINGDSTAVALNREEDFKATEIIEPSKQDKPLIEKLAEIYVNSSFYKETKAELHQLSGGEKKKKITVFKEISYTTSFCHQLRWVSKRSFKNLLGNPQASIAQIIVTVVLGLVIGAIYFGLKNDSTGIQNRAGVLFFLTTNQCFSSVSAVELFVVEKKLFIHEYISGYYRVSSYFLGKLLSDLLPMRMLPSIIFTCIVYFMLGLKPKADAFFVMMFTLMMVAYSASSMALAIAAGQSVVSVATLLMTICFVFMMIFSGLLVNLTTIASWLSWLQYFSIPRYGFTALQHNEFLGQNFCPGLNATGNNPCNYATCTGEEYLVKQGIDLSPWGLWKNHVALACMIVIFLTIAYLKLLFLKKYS
Apoptosis regulator Bcl-2 (Homo sapiens), sequence (P10415 whole entry, looked up): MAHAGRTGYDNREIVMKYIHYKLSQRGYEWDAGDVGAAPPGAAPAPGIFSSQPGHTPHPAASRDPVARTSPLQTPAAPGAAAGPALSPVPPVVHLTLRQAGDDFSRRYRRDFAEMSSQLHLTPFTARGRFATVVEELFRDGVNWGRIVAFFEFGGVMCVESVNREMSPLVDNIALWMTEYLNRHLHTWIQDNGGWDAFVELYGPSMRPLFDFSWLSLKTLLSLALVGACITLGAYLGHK

Structure (SMILES): CCN(CC)C(=O)SCc1ccc(Cl)cc1
- outcome [1]: inactive
- outcome [2]: inactive
- outcome [3]: inactive
- outcome [4]: inactive
- outcome [5]: inactive
- outcome [6]: inactive
- outcome [7]: inactive
- outcome [8]: inactive
- outcome [9]: inactive
- outcome [10]: inactive
- outcome [11]: inactive
- outcome [12]: inactive
- outcome [13]: inactive
- outcome [14]: inactive
- outcome (Caspase-3 (Homo sapiens)): inactive
- outcome [15]: inactive
- outcome [16]: inactive

Structure (SMILES): CC(C)OC(=O)Nc1cccc(Cl)c1
- outcome [1]: inactive
- outcome [2]: inactive
- outcome [3]: inactive
- outcome [4]: inactive
- outcome [5]: inactive
- outcome [6]: inactive
- outcome [7]: inactive
- outcome [8]: inactive
- outcome [9]: inactive
- outcome [10]: inactive
- outcome [11]: inactive
- outcome [12]: inactive
- outcome (BCL2L11 (gene 10018)): inactive
- outcome [13]: inactive
- AC50 [14]: 7.78 µM (active)
- outcome (Caspase-3 (Homo sapiens)): inactive
- outcome [15]: inactive
- outcome [16]: inactive

Structure (SMILES): O=C(Nc1ccccc1)Nc1cnns1
- outcome [1]: inactive
- outcome [2]: inactive
- AC50 [3]: 78.6 µM (active)
- AC50 [17]: 63.6 µM (active)
- AC50 [4]: 89.5 µM (active)
- outcome [5]: inactive
- outcome [6]: inactive
- AC50 [7]: 50 µM (active)
- AC50 [8]: 78.6 µM (active)
- outcome [9]: inactive
- outcome [10]: inactive
- outcome [11]: inactive
- AC50 [12]: 76.2 µM (active)
- outcome [13]: inactive
- outcome [14]: inactive
- outcome (Caspase-3 (Homo sapiens)): inactive
- outcome [15]: inactive
- AC50 [16]: 68 µM (active)

Structure (SMILES): O=S(=O)(O)C(F)(F)C(F)(F)C(F)(F)C(F)(F)C(F)(F)C(F)(F)C(F)(F)C(F)(F)F
- outcome [1]: inactive
- outcome [2]: inactive
- outcome [3]: inactive
- AC50 [4]: 14.2 µM (active) and 90.7 µM (active)
- outcome [4]: inactive
- AC50 [5]: 14.4 µM (active) and 7.01 µM (active)
- outcome [5]: inactive
- AC50 [6]: 50 µM (active) and 9.92 µM (active)
- outcome [6]: inactive
- outcome [7]: inactive
- AC50 [8]: 36.6 µM (active) and 50 µM (active) and 48 µM (active)
- outcome [8]: inactive
- outcome [9]: inactive
- AC50 [10]: 50 µM (active) and 48 µM (active)
- outcome [10]: inactive
- AC50 [11]: 12.8 µM (active)
- outcome [11]: inactive
- AC50 [12]: 77.9 µM (active) and 80.1 µM (active) and 75.8 µM (active)
- outcome [12]: inactive
- AC50 [13]: 50 µM (active) and 65.5 µM (active) and 48 µM (active)
- outcome [14]: inactive
- AC50 (Caspase-3 (Homo sapiens)): 22.1 µM (active)
- outcome (Caspase-3 (Homo sapiens)): inactive
- AC50 [15]: 0.00316 µM (active)
- outcome [15]: inactive
- AC50 [16]: 84.5 µM (active) and 10.3 µM (active) and 48 µM (active)

Structure (SMILES): CCCN(CCOc1c(Cl)cc(Cl)cc1Cl)C(=O)n1ccnc1
- AC50 [1]: 3.22 µM (active)
- outcome [2]: inactive
- outcome [3]: inactive
- AC50 [17]: 25.5 µM (active)
- AC50 [4]: 84.8 µM (active)
- AC50 [5]: 10.8 µM (active)
- AC50 [6]: 12.5 µM (active)
- AC50 [7]: 50 µM (active)
- AC50 [8]: 35.6 µM (active)
- outcome [9]: inactive
- AC50 [10]: 50 µM (active)
- outcome [11]: inactive
- AC50 [12]: 22.5 µM (active)
- AC50 [18]: 39 µM (active)
- AC50 [13]: 28.9 µM (active)
- outcome [14]: inactive
- outcome (Caspase-3 (Homo sapiens)): inactive
- outcome [15]: inactive
- AC50 [16]: 3.86 µM (active)
